Screening results deposited in PubChem BioAssay by several laboratories.
Rows were chosen to be rich in hits. Some 12% of all compounds tested hit in one or more screens of this group.
L major viab: Leishmania major promastigote growth inhibition. Leishmania major promastigotes, resazurin fluorescence viability. inhibition, % at 10 µM. actives 9% (n = 200,000). AID 1063; in the data active means inhibition above about 50%;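 further: promastigotes grown with compound for 44 hours at 28 °C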
KCC2 mod: KCC2 (human) Cl- transport modulation. Q9H2X9. actives 2.2% (n = 190,000). B-score of Tl+ flux slope (higher = more flux/activation; lower = inhibition) at 10 µM. KCC2 cells, thallium flux FluoZin-2 fluorescence. AID 1456;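 active means thallium flux slope and its plate-corrected score both differing from the plate sample mean at a set confidence after two filtering rounds, in either direction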;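 further: slope of fluorescence scaled to starting intensity during 10 to 20 s after thallium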
WT yeast gro inh: growth inhibition of WT yeast, mitochondrial fusion screen. mitochondrial fusion phenotypic screen, WT strain. inhibition, % at 10 µM. actives 2.1% (n = 190,000); in the data active means inhibition above about 58%; tested in S. cerevisiae
Calpain2 inh: calpain II (pig) inhibition; purified calpain II, fluorogenic peptide substrate, 30 min; inhibition, % at 16 µM; actives 0.37% (n = 220,000);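 active means inhibition above about 50%, limit read from the data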
ROMK mod: human ROMK K+ channel modulation, primary screen. P48048. Tet-inducible ROMK, thallium flux fluorescence; actives lie on both sides. B-score at 10 µM. actives 2% (n = 130,000);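 active means signal ratio slope over the read window, or its plate-corrected B-score, at least 3 SD from the plate mean, either direction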;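 further: B-score of the F/F0 ratio slope over 7 to 12 s after thallium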
Target sequence (P48048 whole entry, looked up): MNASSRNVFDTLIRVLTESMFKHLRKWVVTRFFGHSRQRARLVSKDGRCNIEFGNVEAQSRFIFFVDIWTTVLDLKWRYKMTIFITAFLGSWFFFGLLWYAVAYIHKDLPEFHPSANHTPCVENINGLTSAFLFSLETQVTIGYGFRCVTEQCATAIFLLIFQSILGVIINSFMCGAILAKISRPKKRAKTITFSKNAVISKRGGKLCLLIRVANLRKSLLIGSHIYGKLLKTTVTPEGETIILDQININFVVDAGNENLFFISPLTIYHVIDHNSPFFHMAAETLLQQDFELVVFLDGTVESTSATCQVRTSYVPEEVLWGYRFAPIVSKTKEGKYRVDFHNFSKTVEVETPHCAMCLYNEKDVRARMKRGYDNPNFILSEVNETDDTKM
Lmaj promast 1uM: L. major promastigote growth inhibition, 1 uM repeat. shares compounds with L major viab. resazurin fluorescence, 48 h. inhibition, % at 1 µM. actives 13% (n = 1,100). AID 1258;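 active means inhibition above about 50% in both repeat tests, limit read from the data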
KCC2 secondary: confirmation of human KCC2 transport modulators; shares compounds with KCC2 mod; HEK293-KCC2, thallium flux, FluoZin2 fluorescence; stronger effect = higher value; normalised thallium flux (F/F0 slope) at 10 µM; actives 15% (n = 3,700);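 active means thallium flux slope above the same plate's solvent-only control mean plus 3 SD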
KCC2 bumet counter: thallium flux persisting under bumetanide in KCC2 cells, counter-screen secondary assay; shares compounds with KCC2 mod; HEK293-KCC2 + bumetanide/ouabain, thallium flux FluoZin2; stronger effect = higher value; normalized thallium flux at 10 µM; actives 49% (n = 3,700);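 active means thallium entry rate above the same plate's blocked-transporter control wells by more than 3 SD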;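 further: raw slope of fluorescence over initial fluorescence between 10 and 20 s after thallium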
KCC2 secondary2: KCC2 (human) modulation, second secondary assay; actives 23% (n = 3,700); HEK293-KCC2, thallium flux FluoZin2 fluorescence; actives lie on both sides; F/F0 rise rate, 10–20 s post-thallium; AID 1715; normalized thallium flux at 10 µM; shares compounds with KCC2 mod;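 active means thallium flux slope more than 3 SD above or below the plate's solvent-only control mean, mostly below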;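 further: raw slope with 0.1% DMSO as baseline and bumetanide as block control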
HEK293 Tl flux: parental HEK flux effect, counter-screen. thallium flux rate (normalised fluorescence) at 10 µM. HEK293 parental cells, thallium flux FluoZin2, ouabain; baseline-ratio fluorescence slope, 10–20 s after thallium. shares compounds with KCC2 mod. actives 46% (n = 3,700);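 active means thallium flux rate significantly above the same plate's solvent-only control wells, beyond their mean plus 3 SD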
KCC2 ouabain: confirmation of human KCC2 modulators with ouabain; actives 48% (n = 3,700); raw Tl+ flux slope (below DMSO = inhibition, above = activation) at 10 µM; shares compounds with KCC2 mod; HEK293-KCC2, thallium flux FluoZin2 fluorescence; bidirectional: low = inhibitor, high = activator;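 active means thallium flux slope beyond 3 SD from same-plate DMSO control mean in most replicates, usually higher, sometimes lower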;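 further: slope of initial-normalized fluorescence between seconds 10 and 20 after thallium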
HEK293 Tl flux2: counter-screen for KCC2 modulators: effect in parental HEK293 cells. thallium flux slope at 10 µM. actives 33% (n = 3,700). thallium flux FluoZin-2 fluorescence slope. shares compounds with KCC2 mod. AID 1718;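 active means thallium flux slope above the same plate's solvent-control mean plus 3 SD in both duplicate wells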;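 further: run without ouabain in cells lacking the KCC2 cotransporter; slope of fluorescence scaled to its starting value between 10 and 20 s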
An asterisk follows results filed as active; i = inactive; · = no result given.

SMILES | L major viab | KCC2 mod | WT yeast gro inh | Calpain2 inh | ROMK mod | Lmaj promast 1uM | others
CC(C)C[C@H]1C(=O)N2CCCC2[C@]2(O)O[C@](NC(=O)[C@@H]3C=C4c5cccc6[nH]cc(c56)CC4N(C)C3)(C(C)C)C(=O)N12 (stereo partly drawn) | 58.5* | -0.639 | 3.6 | -180.8 | · | 1.1
CN(C)c1ccc(NC(=O)CN2C(=O)CN=C(c3ccccc3)c3ccccc32)cc1 | -0.2 | -0.76 | 5.1 | · | · | ·
CCOC(=O)/C(CCCN(CC)CC)=N\O | -1.3 | · | 11.1 | -0.6 | · | ·
O=c1c2ccccc2nc(C[n+]2ccccc2)n1-c1cccc(C(F)(F)F)c1 | -5.8 | 0.552 | 5.6 | 22.4 | 0.901 | ·
CC(C)[C@H]1C(=O)O[C@H](C(C)C)C(=O)N(C)[C@@H](C(C)C)C(=O)O[C@H](C(C)C)C(=O)N(C)[C@@H](C(C)C)C(=O)O[C@H](C(C)C)C(=O)N1C | 100.4* | -1.44 | 79.7 | -36.2 | · | -7.3
Cc1ccc(OCC(=O)N2CCN(Cc3ccc([N+](=O)[O-])cc3)CC2)cc1 | · | -1.04 | · | -12.4 | · | ·
COCCCN1CCN(c2nnc3n2-c2sc(Br)cc2C(c2ccccc2Cl)=NC3)CC1 | 97.2* | 0.0075 | 7.6 | -53.2 | · | 79.4*
CCCCc1ccc2[nH]cc(CCN)c2c1 | 100.1* | 0.572 | -22.8 | -8.5 | · | 1.3
CN(C)c1ccc(/C=C2/C(=N\O)C3CCN2CC3)cc1 | · | 0.0221 | · | -8.3 | · | ·
CCOC(=O)c1c(C)[nH]c(C(=O)C(Cc2ccccc2)N(C)C)c1C (stereo not drawn) | 98.9* | -0.578 | 10.2 | -13.1 | -1.6 | -8.4
O=C(Nc1cccc(Br)c1)c1c(O)c2c(n(Cc3ccccc3)c1=O)CCCC2 | · | 0.509 | · | -16.0 | · | ·
Cc1nnc2n1-c1ccc(Br)cc1C(c1ccccc1Cl)=NC2 | 32.2 | 1.45 | 22.0 | -40.9 | · | ·
COc1ccc(CN2CCN(Cc3ccccc3)CC2)c(OC)c1 | -4.2 | 5.37* | 1.4 | -25.3 | -0.58 | · | KCC2 secondary=0.00796;KCC2 bumet counter=0.00587;KCC2 secondary2=0.0297;HEK293 Tl flux=0.00619;KCC2 ouabain=0.0204;HEK293 Tl flux2=0.00883
O=C1NS(=O)c2cc([N+](=O)[O-])cc([N+](=O)[O-])c21 (stereo not drawn) | -2.1 | -0.152 | 15.0 | 35.2 | -0.687 | ·
CCn1nc(/C=C/c2ccccc2)nc2c(=O)n(C)c(=O)nc1-2 | 100.5* | 0.852 | 90.0* | 37.7 | · | 81.4*
CC1=CC2/C=C(\C)CCC(O)C(O)/C=C/C(=O)C23C(=O)NC(CC(C)C)C3C1C (stereo not drawn) | 97.4* | -1.81 | -20.8 | -7.7 | · | 48.2
O=P(Nc1ccccc1)(Nc1ccccc1)Oc1ccc(Cl)cc1 | 71.3* | -0.942 | 2.0 | 1.9 | 2.03 | -5.2
O=C(NCC(c1cccnc1)N1CCN(c2ccc(F)cc2)CC1)Oc1ccccc1 (stereo not drawn) | 92.6* | 0.922 | 0.7 | -16.3 | · | 78.5*
Cc1oc(-c2ccc(F)cc2F)nc1CN1C[C@@H]2C[C@@H](C1)c1cccc(=O)n1C2 | -1.9 | -0.152 | 1.4 | -32.0 | 0.629 | ·
CCOCCCNC(=O)CN1C2CCC1CC(O)(c1ccc(OC)cc1)C2 (stereo not drawn) | -2.5 | -0.0344 | -1.5 | -0.4 | 0.744 | ·
CC(C)[C@@]1(NC(=O)[C@@H]2C[C@@H]3c4cccc5[nH]cc(c45)C[C@H]3N(C)C2)O[C@@]2(O)[C@@H]3CCCN3C(=O)[C@H](Cc3ccccc3)N2C1=O | 64.6* | -0.453 | -12.7 | -7.1 | · | -2.1
CC[n+]1c(/C=C/N(C)c2ccccc2)sc2ccc(Cl)cc21 | 100.5* | -1.66 | -2.1 | -1.7 | · | 99.9*
CCOCCN1CCN(c2nnc3n2-c2ccc(Cl)cc2C(c2ccccc2Cl)=NC3)CC1 | 99.1* | -1.11 | -12.8 | -5.8 | 1.41 | 51.3*
CCOc1cccc(CNC2CN3CCC2CC3)c1 (stereo not drawn) | 98.6* | · | 9.2 | -47.0 | · | -19.4
Cc1cccc(OCC(=O)N2CCN(Cc3ccc([N+](=O)[O-])cc3)CC2)c1 | 57.7* | -0.389 | -9.4 | -26.3 | -1.27 | ·
SMILES | L major viab | KCC2 mod | WT yeast gro inh | Calpain2 inh | ROMK mod | Lmaj promast 1uM | others
Cc1nc2c(c(=O)[nH]1)C(c1ccccc1Cl)c1c(c3ccccc3oc1=O)O2 (stereo not drawn) | · | -0.6 | · | -21.8 | -0.0304 | ·
Cc1ccc(NC(=O)CN2C(=O)CN=C(c3ccccc3)c3cc(Cl)ccc32)cc1 | 61.1* | -0.964 | 41.0 | -73.9 | · | 4.3
O=C1C2CCCN2C(c2cccnc2)N1c1ccc(Cl)c(Cl)c1 (stereo not drawn) | 95.5* | · | 5.3 | 0.8 | -0.0612 | 7.8
N/C(=N\[N+](=O)[O-])N1CCN(C(=O)c2ccccc2)CC1 | 2.3 | 0.647 | -2.8 | -8.6 | -0.657 | ·
CC12CN3CN(C1)CC(c1ccccc1)(C3)C2=O | -3.4 | 0.959 | -12.2 | -29.5 | · | ·
O=C1C2CCCN2C(c2ccc(Cl)c(Cl)c2)N1c1ccccn1 (stereo not drawn) | -6.0 | 1.11 | -1.4 | 4.9 | · | ·
O=S(=O)(c1ccccc1)N1CC1c1ccccc1 (stereo not drawn) | -5.0 | 0.882 | -1.0 | 17.5 | -0.514 | ·
CC1(C)C(=O)C=C[C@]2(C)[C@H]3CC[C@@]4(C)[C@H](c5ccoc5)OC(=O)[C@H]5O[C@]54[C@]3(C)[C@H](O)C[C@@H]12 | 100.2* | 0.132 | 40.9 | -24.1 | 1.45 | 87.7*
Cn1cccc1CNCCc1ccccc1 | -4.9 | 0.399 | 3.6 | 1.7 | · | ·
CC(C)Oc1ccc(C2(C#N)CC[N+](C)(C)CC2)cc1 | 44.2 | 1.67 | -0.3 | 4.2 | 0.22 | ·
Cn1cccc1CNCCc1ccccc1F | 97.7* | 0.217 | 3.7 | -6.0 | -0.0474 | -17.0
COCCNCCOc1ccc(C(C)(C)c2ccccc2)cc1 | 97.8* | -0.158 | 7.0 | 4.1 | -1.05 | ·
COc1ccccc1N1CCN(Cc2cnc(-c3ccccc3)[nH]2)CC1 | · | 0.783 | · | 13.7 | · | ·
